Experimental data: PubChem BioAssay AID540256 (National Center for Advancing Translational Sciences (NCATS), 2011)
Screen size: about 300,000 compounds; about 3,700 (1.2%) were called active. Where a call stands in place of a potency, no number is given. About 20% were inconclusive and are not listed. Calls follow the shape of the full dose curve; tested in HEK293 cells. The full list was thinned out, with actives kept by preference.

assay: qHTS for Inhibitors of binding or entry into cells for Lassa Virus; conditions: Lassa virus pseudotype entry inhibition, cell reporter; series mostly up to 37.9 µM; also: nearly all actives have a fitted effect of over 50% in size
Potency is read from the fitted curve at half-maximal effect.

Row | Structure (SMILES) | Potency
1 | Cc1ccc(OCCSc2nc3ccc(NC(=O)COc4ccc(C)cc4)cc3s2)cc1 | inactive
2 | Cc1cccc(Cn2c(N3CCN(c4ccccc4)CC3)nc3c2c(=O)n(C)c(=O)n3C)c1 | 5.8 µM (active)
3 | COC(=O)c1cc2nc(-c3ccccc3)cc(C(F)(F)F)n2n1 | inactive
4 | O=C(CC(O)(C(F)(F)F)C(F)(F)F)Nc1ccc(Cl)c(Cl)c1 | 4.61 µM (active)
5 | Cc1cc(C)cc(NC(=O)COc2coc(CN3CCN(c4ccccc4)CC3)cc2=O)c1 | inactive
6 | Cc1ccc(NC(=O)C2CC2)cc1S(=O)(=O)N1CCOCC1 | inactive
7 | CCOc1ncccc1C(=O)Nc1ccc2c(c1)OCCO2 | inactive
8 | CCOC(=O)CN(Cc1ccc(OC)c(OC)c1)S(=O)(=O)c1ccc(OC)cc1 | inactive
9 | O=C(NC(=S)Nc1ccc(Br)cc1F)C1CCCCC1 | inactive
10 | Cc1cc(C)nc(Nc2cc([N+](=O)[O-])ccc2C)n1 | inactive
11 | CC(=O)Nc1ccc(S(=O)(=O)NCC(=O)OCC(=O)c2ccc[nH]2)cc1 | inactive
12 | Cc1nn(-c2ccc(N3CCCCC3)nn2)c(C)c1CCC(=O)NCc1ccc(F)cc1 | inactive
13 | CCc1noc(C)c1C(=O)N1CCCC(N2CCN(c3ccc(F)cc3)CC2)C1 (centres undefined) | inactive
14 | CC(C)(C)c1ccc(C(=O)NCC(c2ccco2)S(=O)(=O)c2ccc(F)cc2)cc1 (centres undefined) | 12.6 µM (active)
15 | O=C(c1c(Cl)nc2sccn12)N1CCCc2ccccc21 | inactive
16 | CC(=O)N/C(=C/c1ccc(Cl)cc1)C(=O)NCCc1c[nH]c2ccccc12 | inactive
17 | Cc1cc(C)nc(NC(=O)C(C)N2C(=O)c3ccccc3C2=O)n1 (centres undefined) | inactive
18 | NC(N)=N/N=C/c1ccc(Cl)c([N+](=O)[O-])c1 | inactive
19 | O=C1CC(c2ccccc2)C(c2ccccc2)=NN1 (centres undefined) | inactive
20 | O=C(CC(=O)Nc1ccc(Cl)c(Cl)c1)N/N=C/c1ccc(O)cc1 | inactive
21 | COC(=O)Cc1nc2c(N)nc(N)nc2[nH]c1=O | inactive
22 | O=C(Nc1ccc(NC(=O)c2ccccc2F)cc1)c1ccccc1F | inactive
23 | CCC(CC)C(=O)N1CCc2cc(OC)c(OC)cc2C1COc1ccc(F)cc1 (centres undefined) | inactive
24 | COc1ccc(OC)c(NC(=O)c2sc3nc(C)cc(C)c3c2N)c1 | inactive
25 | COc1cc2c(cc1O)[C@H](Cc1ccc(Oc3cc(C[C@@H]4NCCc5cc(OC)c(O)cc54)ccc3O)cc1)NCC2 | inactive
26 | COCCn1c(SC(C)C(=O)NC2CC2)nnc1-c1cccc(C)c1 (centres undefined) | inactive

Row | Structure (SMILES) | Potency
27 | CN(CCc1ccccn1)C1CCCN(S(=O)(=O)c2ccccc2Cl)C1 (centres undefined) | inactive
28 | S=C(NCC1COc2ccccc2O1)Nc1ccc(Br)cc1 (centres undefined) | inactive
29 | CN1CCN(CCCCOc2cccc3ccccc23)CC1 | inactive
30 | O=C(O)c1ccc(N/N=C/c2cn(-c3ccccc3)nc2-c2cccs2)cc1 | 5.01 µM (active)
31 | OC1CCCN(c2ncnc3c2nnn3Cc2c(F)cccc2Cl)C1 (centres undefined) | 6.31 µM (active)
32 | O=C(O)CCCCc1nc2ccccc2s1 | inactive
33 | Cc1ccccc1NC(=O)Cn1cc(C(=O)C2CC2)c2ccccc21 | inactive
34 | O=C(Nc1ncccc1O)c1ccc(C(=O)c2ccccc2)cc1 | inactive
35 | CCOc1ccc(N(Cc2ccccc2)C(=O)c2nc(S(C)(=O)=O)ncc2Cl)cc1 | 2.51 µM (active)
36 | CC(NC(=O)c1ccccc1)C(=O)OCC(=O)Nc1cccc(S(=O)(=O)N2CCCC2)c1 (centres undefined) | inactive
37 | NC(=S)NN=C1CCCC(C(F)(F)F)C1 (centres undefined) | inactive
38 | COc1cc(/C=C/C2=CC(C)(C)NC(=S)N2)cc(OC)c1OC | inactive
39 | Cc1cc(S(=O)(=O)N2CCOCC2)ccc1OCC(=O)N1CCOCC1 | inactive
40 | O=C(c1ccc(F)cc1)N1CCC(C(=O)N2CCN(S(=O)(=O)c3ccccc3Br)CC2)CC1 | inactive
41 | O=C(N/N=C/c1ccc(O)c2ccccc12)c1cccnc1 | inactive
42 | O=C(CN1CCN(C/C=C/c2ccccc2)CC1)Nc1ccc(F)cc1F | inactive
43 | CCN(c1ccccc1)S(=O)(=O)c1cccc(C(=O)O)c1 | inactive
44 | COc1cccc(/C=N/NC(=O)c2[nH]nc3c2CCc2ccccc2-3)c1O | 12.6 µM (active)
45 | CC1CCN(c2ccc(-c3ccc(NC(=O)c4ccco4)cc3)nn2)CC1 | inactive
46 | O=C(Nc1cccc(C(=O)NC2CC2)c1)c1ccc(F)c(S(=O)(=O)N2CCOCC2)c1 | inactive
47 | Cc1cccc2cc3c(N)c(C(=O)N4CCCc5ccccc54)sc3nc12 | 2.82 µM (active)
48 | CCCCOc1ccc(-c2nnc(-c3ccco3)o2)cc1 | inactive
49 | Cc1cccc(C(=O)Nc2ccc(C(=O)N/N=C/c3cccc(C)n3)cc2)c1 | inactive
50 | CC(=O)c1cccc(OCC(=O)OCC(=O)Nc2cc(S(=O)(=O)N3CCCCC3)ccc2C)c1 | inactive
51 | O=C(Cc1ccc(S(=O)(=O)N2CCOCC2)s1)Nc1ccc(Br)c(C(F)(F)F)c1 | inactive
52 | O=C(NCc1cccnc1)c1cn(-c2ccccc2)nc1-c1cccs1 | inactive

Row | Structure (SMILES) | Potency
53 | CNC(=S)N1CCN(c2ccccn2)CC1 | inactive
54 | C/C(=N\NC(=S)NCc1ccccc1)c1ccc(Cl)cc1 | 5.8 µM (active)
55 | Cn1c(N)c(C(=O)COC(=O)c2cccc(S(=O)(=O)N3CCOCC3)c2)c(=O)n(C)c1=O | inactive
56 | O=C(Nc1ccc(-c2nc3cc(NC(=O)c4ccccc4Cl)ccc3o2)cc1)c1ccccc1Cl | inactive
57 | CCOC(=O)C1CCN(C(=O)CN2C(=O)NC(C)(c3ccc4cc(OC)ccc4c3)C2=O)CC1 (centres undefined) | inactive
58 | Cc1ccc(Oc2ccc(N)cc2)cc1 | inactive
59 | CCc1cc(C(N)=O)c(NC(=O)c2ccc(OC)cc2)s1 | inactive
60 | CC1CN(C(=S)SCC(=O)c2ccccc2)CC(C)O1 (centres undefined) | inactive
61 | NS(=O)(=O)c1ccc(CNC(=O)c2cccc(S(=O)(=O)N3CCc4ccccc43)c2)cc1 | inactive
62 | NS(=O)(=O)c1ccc(N=Nc2c(=O)[nH]c3ccc4[nH]cccc4c23)cc1 | 0.628 µM (active)
63 | N#CCN(C(=O)COC(=O)C1CC2CCCC(C1)C2=O)c1ccccc1 (centres undefined) | inactive
64 | NS(=O)(=O)c1ccc(Nc2nc(-c3ccccc3)cs2)cc1 | inactive
65 | Cc1cccc(NS(=O)(=O)c2ccc(C(=O)NCC(C)(C)N3CCOCC3)cc2)c1C | inactive
66 | Cc1ccc(Nc2c(O)nc[nH]c2=O)cc1C | inactive
67 | CC1Cc2ccccc2N1S(=O)(=O)c1cccc(C(=O)OCC(=O)N2CCOCC2)c1 (centres undefined) | inactive
68 | Cc1cccc(N2CCN(C(=O)CCSCc3ccccc3F)CC2)c1C | inactive
69 | CCCOc1ccc(C(=O)NCCc2ccccc2)cc1 | 2.51 µM (active)
70 | CCOC(=O)C1CCN(C(=O)C2CCCN(S(=O)(=O)c3ccc(OC)c(Cl)c3)C2)CC1 (centres undefined) | inactive
71 | Cc1ccc(-n2c(SCC(=O)Nc3ncc(Cl)cc3Cl)nc3ccccc32)cc1 | 0.291 µM (active)
72 | CC1=NN(C(N)=S)C(=O)C1N=Nc1cc(Cl)ccc1Cl (centres undefined) | inactive
73 | COCOCCn1cc(CN2CCS(=O)(=O)N(Cc3ccc(-c4cccc(N(C)C)c4)cc3)C(CC(C)C)C2=O)nn1 (centres undefined) | inactive
74 | COc1cccc(NC(=O)c2ccc3c(SCC(=O)O)c4c(nc3c2)CCCC4)c1 | inactive
75 | CC1C(=O)N(Cc2cn(Cc3ccco3)nn2)CCS(=O)(=O)N1Cc1ccc(-c2cccc(CO)c2)cc1 (centres undefined) | inactive
76 | CC(=O)Oc1cccc(N2C(=O)C3CC=C(Cl)CC3C2=O)c1 (centres undefined) | inactive
77 | Cc1c(C(=O)N2CCCc3ccccc32)oc2ccccc12 | inactive
78 | CC1=CCC2C(=O)N(c3cccc(C(=O)NC(C)c4ccccc4)c3)C(=O)C2C1 (centres undefined) | inactive

Row | Structure (SMILES) | Potency
79 | CC(=O)c1ccc(S(=O)(=O)N2CCN(c3nc4c(C)c(C)ccc4cc3C#N)CC2)cc1 | 18.3 µM (active)
80 | CSCCC(NS(=O)(=O)c1ccccc1F)C(=O)N1CC=C(c2ccccc2)CC1 (centres undefined) | inactive
81 | COc1ccc(-c2cc(C(=O)N(C)Cc3ccccc3)c3ccccc3n2)cc1 | 10 µM (active)
82 | N/C(=N\OC(=O)Nc1ccc(Cl)c(Cl)c1)c1ncc(C(F)(F)F)cc1Cl | inactive
83 | COC(=O)Nc1nc2ccc(Oc3ccc(NC(=O)Nc4cccc(Cl)c4)cc3)cc2[nH]1 | 6.28 µM (active)
84 | Cn1cc(S(=O)(=O)N2CCCCCC2)cc1C(=O)N1CCN(c2ccc(F)cc2)CC1 | inactive
85 | Cc1cc(C)c2nc(-c3ccco3)cc(C(=O)O)c2c1 | inactive
86 | COc1ccc(C(=O)Nc2ccc(NC(=O)C(C)C)nc2)cc1 | inactive
87 | O=C(COc1ccccc1F)Nc1nc(-c2ccccn2)cs1 | inactive
88 | COC(=O)c1ccc(C(=O)OC)c(NC(=S)N2CCN(c3cc(Cl)ccc3C)CC2)c1 | 4.47 µM (active)
89 | COc1ccc(CN2CCN(C(=O)CCC(=O)Nc3nnc(C(C)C)s3)CC2)cc1F | inactive
90 | C[C@]12CCC(=O)C=C1C=CC1C2CC[C@@]2(C)C1CC[C@@]21CCC(=O)O1 (some centres undefined) | inactive
91 | O=C(CSc1nnnn1C1CCCC1)N1CCCCC1 | inactive
92 | OC(CN=c1sc2ccccc2n1CC(O)COc1ccccc1)COc1ccccc1 (centres undefined) | 20.6 µM (active)
93 | Cc1ccc(OC(=O)c2cc3ccccc3o2)cc1 | inactive
94 | CCn1c(=S)[nH]c2cc(S(=O)(=O)N3CCOCC3)ccc21 | inactive
95 | COc1ccc(C(=O)Nc2cccc(/C=C(/CCC(=O)O)c3nc4ccccc4s3)c2)cc1 | inactive
96 | CC(C)(C)c1ccc(C(=O)NCCn2c(N)c(C#N)c3nc4ccccc4nc32)cc1 | inactive
97 | Cc1ccccc1CS(=O)(=O)CC1Nc2ccc(C(=O)NCc3ccc(Cl)cc3)cc2NC1=O (centres undefined) | inactive
98 | O=C(CC1Sc2ccccc2NC1=O)NNc1ccc(Cl)c(Cl)c1 (centres undefined) | inactive
99 | CN(C)CCCN(C(=O)c1ccc(S(=O)(=O)N2CCCCCC2)cc1)c1nc2cc3c(cc2s1)OCCO3 | 14.1 µM (active)
100 | COCC(C)n1c(SCc2ccc(C(=O)OC)o2)nc2ccccc2c1=O (centres undefined) | 10.3 µM (active)
101 | Cc1ccc(NC(=O)c2oc3ccc(S(=O)(=O)N4CCCCC4)cc3c2C)cc1Cl | inactive
102 | O=C1NC(=O)C(CCc2ccccc2)(c2ccccc2)N1 (centres undefined) | inactive
103 | C/C(=N\NC(=O)Cc1ccc(Br)cc1)c1cccnc1 | inactive
104 | COc1ccc(Cc2nnc(N/N=C/c3ccccc3O)[nH]c2=O)cc1OC | 3.98 µM (active)
